The list is not random: actives were taken first. Their share in the collection is about 9.2%.
SMN2 splice enh: qHTS Assay for Enhancers of SMN2 Splice Variant Expression. HEK293 SMN2-luciferase splicing reporter, luminescence, 30-36 h. Potency, µM (titrated, usually from 46.1 µM), inactives show top-dose activity change, positive = activation, hits mostly activators. 2.8% of 210,000 active. AID 1458, 2008; also: % of control where 0% means no effect; nearly all actives have a fitted effect of over 55% in size
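qHTS luciferase splicing reporter: luminescence rises when SMN2 exon 7 is included in transfected HEK293 cells. Compound exposure lasted 30-36 h at 37C, with 4.5 mM final sodium butyrate as control, followed by a ONE-Glo read.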
NPC1 promoter act: qHTS Assay for NPC1 Promoter Activators; AID 485313, 2010; Huh7 NPC1 promoter luciferase reporter, 24 h; 2.4% of 320,000 active; Potency, µM (highest dose often 9.22 µM), for the others: at the highest dose activation, hits mostly activators; also: % of control where 0% means no effect; nearly all actives have a fitted effect of over 60% in size
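Luciferase expression driven by the NPC1 promoter was measured in stably transfected Huh7 cells after a 24 h compound incubation, using a luciferase reagent and a luminescence read.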
FLuc modulator: qHTS profiling assay for firefly luciferase inhibitor/activator using purifed enzyme and Km concentrations of substrates (counterscreen for miR-21 project) | 6.9% of 360,000 active | Luciferin 4-monooxygenase (Photinus pyralis), P08659 | Potency, µM (titrated, usually from 57.5 µM), inactives show top-dose activity change, negative = inhibition, most hits filed as inhibitors | purified FLuc, Km substrates, luminescence inhibition;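 also: plate controls were vehicle for no effect and reference inhibitor for full effect; nearly all actives have a fitted effect of over 55% in size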
Target sequence (P08659 whole entry, looked up): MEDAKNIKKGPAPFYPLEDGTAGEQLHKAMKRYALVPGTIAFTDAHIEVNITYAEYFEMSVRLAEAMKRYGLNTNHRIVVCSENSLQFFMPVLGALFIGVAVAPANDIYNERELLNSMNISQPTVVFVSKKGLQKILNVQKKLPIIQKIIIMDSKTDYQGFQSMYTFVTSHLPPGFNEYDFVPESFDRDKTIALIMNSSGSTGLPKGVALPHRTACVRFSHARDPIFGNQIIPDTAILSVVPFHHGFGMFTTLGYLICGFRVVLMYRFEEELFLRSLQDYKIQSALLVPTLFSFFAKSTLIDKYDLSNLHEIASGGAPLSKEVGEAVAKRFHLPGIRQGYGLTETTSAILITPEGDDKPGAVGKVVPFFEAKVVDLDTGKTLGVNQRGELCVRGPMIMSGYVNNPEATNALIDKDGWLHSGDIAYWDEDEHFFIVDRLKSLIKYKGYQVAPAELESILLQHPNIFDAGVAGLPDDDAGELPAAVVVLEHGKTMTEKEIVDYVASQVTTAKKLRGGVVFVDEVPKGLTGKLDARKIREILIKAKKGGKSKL
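Purified P. pyralis luciferase, 10 nM final, with Km-level 10 uM D-luciferin and 10 uM ATP in 50 mM Tris acetate pH 7.5, 10 mM Mg acetate, 0.01% Tween-20, 0.05% BSA; 6-point qHTS titration about 60 µM downward; luminescence read.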
Rab9 promoter act: qHTS Assay for Rab9 Promoter Activators; AID 485297, 2010; Huh7 Rab9 promoter-luciferase reporter, luminescence, 24 h; Potency, µM (doses to about 9.22 µM), for the others: top-dose activation, negative = inhibition, hits mostly activators; 2.8% of 320,000 active; also: % of control where 0% means no effect; nearly all actives have a fitted effect of over 60% in size
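Cells were plated at 1500 per well in reduced-serum medium with 10% FBS and left 2 h. Compound in DMSO was then added for 24 h at 37 °C. Reporter signal was read by luminescence after 10 min with luciferase detection reagent.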
ELG1 repair inh: qHTS screen for small molecules that inhibit ELG1-dependent DNA repair in human embryonic kidney (HEK293T) cells expressing luciferase-tagged ELG1 | HEK293T ELG1-luciferase reporter, luminescence, 16 h; DNA damage induced by 5-fluorouridine | 2.3% of 330,000 active | Potency, µM (highest dose often 46.1 µM), for the others: top-dose activity change, negative = inhibition, most hits filed as inhibitors; also: % is scaled to controls: 0 for no effect and ±100 for the full control effect; nearly all actives have a fitted effect of over 55% in size
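DMSO vehicle served as the neutral condition. Each well held 2,000 cells given 5-fluorouridine plus compound; after 16 hr at 37 °C/5% CO2, ONE-Glo was added and luciferase measured 30 min later.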
ELG1 genotox: qHTS screen for small molecules that induce genotoxicity in human embryonic kidney (HEK293T) cells expressing luciferase-tagged ELG1; HEK293T ELG1-luciferase reporter, luminescence, 16 h; AID 504466, 2011; 1.3% of 330,000 active; Potency, µM (highest dose often 46 µM), without a hit: at the highest dose activity change, positive = activation, hits mostly activators; also: % of control where 0% means no effect; nearly all actives have a fitted effect of over 60% in size
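Genotoxicity was scored as increased ELG1-luciferase reporter signal, measured by ONE-Glo luminescence (30 min, room temperature). Compound or vehicle exposure of the HEK293T reporter cells lasted 16 hr at 37°C.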
An asterisk follows results filed as active; u = inconclusive; x = no result shown. Calls follow the shape of the dose curve; as a rule, active = well fitted curve in the direction sought with a large enough effect; inconclusive = small, poorly fitted or top-dose-only effect, or another doubt; inactive = no such curve, though single readings can be large; an effect the other way counts as inactive or inconclusive. Potency is read from the fitted curve at half-maximal effect.

SMILES | SMN2 splice enh | NPC1 promoter act | FLuc modulator | Rab9 promoter act | ELG1 repair inh | ELG1 genotox
Cc1nc(C)c(C(=O)OCC(=O)N(C)c2ccccc2)s1 | x | 0.0% | 2.9% | 3.5% | 9.7% | 1.2%
Clc1cccc(/C=N/Nc2nnc(Cl)c3ccccc23)c1 | 12.2% | u | u | 20.9% | u | 8.7%
CN(C)/C=C/C(=O)c1ccc(Br)s1 | 11.2% | -1.4% | u | 27.3% | u | u
N=C1C(c2nc3ccccc3s2)=C(O)CN1Cc1ccco1 | u | u | u | u | u | 9.2µM*
CCOc1ccc(CNc2nc3ccccc3n2C)cc1 | x | 3.16µM* | 12µM* | 2µM* | u | u
CCOC(=O)c1c(-c2ccc(C)cc2)csc1NC(=O)c1nc(SCC)ncc1Cl | 3.8% | x | -0.9% | x | x | x
CCOc1ccc2ncc(S(=O)(=O)c3ccccc3)c(N3CCC4(CC3)OCCO4)c2c1 | 18.6% | -2.7% | -5.0% | -3.5% | u | -3.0%
COc1ccc(-c2nc3ccccn3c2Cl)cc1 | x | 3.16µM* | 0.426µM* | 0.794µM* | u | 1.16µM*
Cc1ccc(S(=O)(=O)N2CCOCC2)cc1NC(=O)CSc1nnc2cc(C)c3ccccc3n12 | -36.9% | -0.1% | u | -2.9% | 18.4µM* | -5.7%
COc1ccc(Cl)cc1NC(=O)Cn1nnc(C(=O)NCc2cccs2)c1N | -15.2% | x | -1.5% | x | x | x
CC(C)(C)c1ccc(OCc2ccc(C(=O)NCc3cccnc3)o2)cc1 | u | 2.82µM* | 16.9µM* | 1.26µM* | u | u
O=C(NCCc1cccs1)c1ccc(Cn2c(SCc3ccc(F)cc3)nc3cccnc32)cc1 | 18.9% | x | 2.13µM* | x | x | x
CC(OC(=O)c1ccc2ncsc2c1)C(=O)NC1CCCCC1C (stereo not given) | x | -4.6% | 4.4% | 1.6% | 8.8% | 1.3%
c1ccc(C2Nc3cccc4cccc(c34)N2)cc1 | x | u | 15.1µM* | 21.9% | -4.7% | -3.3%
COc1ccc(-c2nnc(N(C)C(=O)c3cccnc3)s2)cc1 | 15.8% | u | 13.5µM* | u | u | u
COC(=O)c1ccccc1NC(=O)N1CCC(n2c(C)nc3cccnc32)CC1 | x | x | -4.9% | x | x | x
COc1ccccc1C(=O)NC(=O)COC(=O)c1ccc(C)o1 | x | -4.1% | 4.1% | 0.5% | 0.0% | -6.3%
CC(=O)Nc1ccc(Nc2ccccc2)cc1 | x | 2.4% | -20.5% | 1.8% | u | 6.6%
COc1cccc(OCc2cc(C(=O)N3CCN(C(C)=O)CC3)no2)c1 | x | u | u | 3.16µM* | u | u
O=C(O)c1cc2nc(-c3cccs3)cc(C(F)(F)F)n2n1 | 6.6% | 0.1% | -12.0% | 2.6% | -0.5% | -4.3%
CCC1(c2ccc(F)cc2)NC(=O)N(CC(=O)N2CCc3ccccc32)C1=O (stereo not given) | x | -4.1% | -1.2% | -2.2% | -5.5% | -0.5%
Cc1ccnc(SCC(=O)c2cccs2)n1 | u | 3.55µM* | u | 3.16µM* | u | u
CC(C)Oc1ccc2c(=O)c(-c3ccccc3)coc2c1 | 3.16µM* | 0.794µM* | 1.69µM* | 0.891µM* | u | 9.2µM*

Screens (PubChem)
